Data taken from PubChem BioAssay (Tox21).
Results filed as inconclusive are left out. A call without a number means that no potency is given here. Active and inactive are the calls of the source. Calls come from the whole dose curve.

Biological target: Beta-2 adrenergic receptor (Homo sapiens) (UniProt P07550)
Assay: Adrenergic beta2 receptor (ADRB2) small molecule agonists, cell-based qHTS assay (AID 1963593);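 note: CHO cells stably overexpressing human ADRB2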
Outline: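 CHO cells stably over-expressing ADRB2 were plated overnight at 37C, then dosed with compounds plus a stimulation mix containing 100uM IBMX and 25uM Ro-20-1724 for 0.5hr at room temperature. cAMP was measured by HTRF competition, 1hr.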

Beta-2 adrenergic receptor (Homo sapiens), sequence (P07550 whole entry, looked up): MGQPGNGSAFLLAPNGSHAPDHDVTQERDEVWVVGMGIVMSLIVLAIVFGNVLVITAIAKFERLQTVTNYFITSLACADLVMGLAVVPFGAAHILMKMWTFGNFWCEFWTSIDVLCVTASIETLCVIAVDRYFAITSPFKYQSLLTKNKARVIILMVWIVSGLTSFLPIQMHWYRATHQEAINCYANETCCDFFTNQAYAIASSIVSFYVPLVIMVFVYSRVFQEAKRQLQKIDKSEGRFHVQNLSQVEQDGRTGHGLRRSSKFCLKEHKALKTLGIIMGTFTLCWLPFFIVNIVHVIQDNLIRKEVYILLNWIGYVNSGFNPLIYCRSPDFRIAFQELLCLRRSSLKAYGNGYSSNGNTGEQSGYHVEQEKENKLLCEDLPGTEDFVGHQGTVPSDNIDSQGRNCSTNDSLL

Compound	Potency
CN1CCCN=C1COC(=O)C(O)(c1ccccc1)C1CCCCC1 (stereo not given)	inactive
C[C@]12C=CC(=O)C=C1[C@@H](F)C[C@@H]1[C@@H]2[C@@H](O)C[C@@]2(C)[C@H]1CC[C@]2(O)C(=O)CO	inactive
CCOc1ccccc1O	inactive
CCCCC1CCCCC(=O)O1 (stereo not given)	inactive
CO/N=C(\C(=O)N[C@@H]1C(=O)N2C(C(=O)O)=C(CSc3nc(=O)c(O)nn3C)CS[C@H]12)c1csc(N)n1	inactive
C=CN1CCCCCC1=O	inactive
CC(C)OC(=O)C(C(=O)OC(C)C)=C1SC=CS1	inactive
CCCC(=O)OC(=O)CCC	inactive
O=C(CO)[C@@H](O)[C@H](O)[C@@H](O)CO	inactive
O=C1c2cccc(O)c2C(=O)c2c(O)cc(CO)cc21	inactive
CCCCC(CC)COC(=O)COc1ccc(Cl)cc1Cl (stereo not given)	inactive
O=C(O)c1cc(Cl)cc([N+](=O)[O-])c1Cl	inactive
SCCCCCCCCS	inactive
CCCn1cnc2c1c(=O)n(CCCCC(C)=O)c(=O)n2C	inactive
CCC(CO)(CO)[N+](=O)[O-]	inactive
O=C(O)c1ccc2cc(O)ccc2c1	inactive
Cc1ccc(S)cc1	inactive
COc1ccccc1Oc1c(NS(=O)(=O)c2ccc(C(C)(C)C)cc2)nc(-c2ncccn2)nc1OCCO	inactive

Compound	Potency
COC[C@H](c1ccc(C(F)(F)F)cc1)N1CCN(C2(C)CCN(C(=O)c3c(C)ncnc3C)CC2)C[C@H]1C	inactive
Cc1nc(C2CCCCC2)c(-c2ccc(S(N)(=O)=O)c(F)c2)o1	inactive
CCCCCCCC(=O)Oc1c(Br)cc(C#N)cc1Br	inactive
O=C(O)CCSCCC(=O)O	inactive
O=C1OC(=O)c2cc([N+](=O)[O-])ccc21	inactive
ClCCl	inactive
CC(=O)Nc1ccc(N)cc1	inactive
C=COCCCCO	inactive
CCOC(=O)Cc1cccc2ccccc12	inactive
CCC(C(=O)OCCN(CC)CC)c1ccccc1 (stereo not given)	inactive
CCCCCCC	inactive
CCOC(=O)C(Br)c1ccccc1 (stereo not given)	inactive
NCCOCCOCCN	inactive
COc1cccc(O)c1	inactive
CO[Si](C)(OC)c1ccccc1	inactive
CC(NN)c1ccccc1 (stereo not given)	inactive
CNC(=O)c1ccccc1Sc1ccc2c(/C=C/c3ccccn3)n[nH]c2c1	inactive
